Bioassay records from PubChem.
Only some compounds are listed: those with a hit (about 2.2% of all), similar ones and a draw of the others.
PAX8 inh HTS – inhibitors of PAX8 transcriptional activity in RMG-I cells | actives 1.2% (n = 360,000) | RMG-I TPO-luciferase reporter, SteadyGlo, 24 h | inhibition, % at 12.6 µM;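 active = mean replicate inhibition at least 60% with every replicate also reaching 60%; inconclusive = only one of the two criteria is met; inactive = mean below 60% and not all replicates reaching 60%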;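 note: luciferase light reporting Pax8 driven TPO promoter activity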
TRPM1 prom inh – inhibitors of MITF-driven TRPM1 promoter in melanoma cells; SK-MEL-5 TRPM1 promoter luciferase, 24 h; inhibition, % at 12.5 µM; actives 0.83% (n = 330,000); AID 488899;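 active = mean inhibition across replicates of 60% or more, whatever share of single replicates reaches that level; inconclusive = some that reach 60%, reason not given; inactive = mean inhibition across replicates below 60%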
Shn3 3UTR inh – Schnurri-3 reporter inhibition in Clone20 osteoblasts; inhibition, % at 12.5 µM; AID 588674; actives 0.52% (n = 360,000); Clone20 osteoblast Shn3 3'UTR firefly luciferase, 24 h;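 active = mean inhibition of at least 75% with every replicate also reaching 75%; inconclusive = mean inhibition at least 75% but some replicate below; inactive = mean inhibition below 75%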
EBV LMP1 NFkB – reduces LMP1-driven NF-kappaB luciferase signal; inhibition, % at 12.5 µM; LMP1-induced NF-kappaB luciferase reporter cells, luminescence; actives 0.69% (n = 350,000); in the data active = inhibition above about 41%; inconclusive = no clear call, values can overlap the other calls
EWS-Fli block – blocks EWS/Fli oncoprotein-driven transcription; AID 651661; inhibition, % at 12.6 µM; A673 NR0B1-luciferase reporter, viability-normalised; actives 0.67% (n = 350,000);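 active = mean inhibition of at least 50% after viability correction, with every replicate also passing that limit; inconclusive = mean reaches 50% but only one of two replicates passes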;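 note: firefly luciferase signal divided by Alamar Blue viability fluorescence both relative to DMSO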
LGR2 inh – blocks bursicon-induced cAMP signaling via Drosophila LGR2; inhibition, % at 9.99 µM; AID 720647; actives 0.35% (n = 380,000); HEK293 LGR2, CRE-luciferase, bursicon-stimulated, 4 h;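 active = drop in luminescence signal, shown as inhibition above about 50% in the replicate tests, limit read from the data, passing the limit was not always enough; inconclusive = probably only some replicates passing the limit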;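 note: agonist challenge used bursicon conditioned medium at about half maximal strength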
Large screens that a line does not name were inactive.

NC(=O)CC(NC(=O)c1ccc(Br)cc1)c1ccc(N2CCCCCC2)c([N+](=O)[O-])c1 (stereo unspecified)	Shn3 3UTR inh 89.5
CN(C(=O)C=Cc1ccccc1)c1ccccc1	none
C[C@@H](NC(=O)[C@H]1[C@H](CO)[C@H]2Cn3c(ccc(-c4cccc(F)c4)c3=O)[C@H]2N1C)c1ccccc1	none (no result: TRPM1 prom inh, Shn3 3UTR inh, EBV LMP1 NFkB)
CN(C)C(=O)C[C@@H]1C[C@H]2c3cc(NC(=O)NC4CCCC4)ccc3O[C@H]2[C@H](CO)O1	none (no result: TRPM1 prom inh, Shn3 3UTR inh, EBV LMP1 NFkB)
Cc1ccccc1NC(=S)N/N=C/c1ccc(O)cc1O	none
C[C@@H](O)C#Cc1cnc2c(c1)C(=O)N([C@@H](C)CO)C[C@H](C)[C@@H](CN(C)CC1CCOCC1)O2	none (no result: TRPM1 prom inh, Shn3 3UTR inh, EBV LMP1 NFkB)
C[C@@H]1CCCCO[C@@H](CN(C)C(=O)Nc2cccc3ccccc23)[C@@H](C)CN([C@@H](C)CO)C(=O)c2cc(NC(=O)Cc3ccccc3)ccc2O1	none (no result: TRPM1 prom inh, Shn3 3UTR inh, EBV LMP1 NFkB, EWS-Fli block)
C[C@H](CO)N1C[C@H](C)[C@H](CN(C)Cc2ccc(C(=O)O)cc2)OCCCC[C@H](C)Oc2ccc(NC(=O)NC3CCCCC3)cc2C1=O	none (no result: TRPM1 prom inh, Shn3 3UTR inh, EBV LMP1 NFkB)
O=C(N/N=C/c1cc([N+](=O)[O-])ccc1Cl)c1cnccn1	EWS-Fli block 57
Cc1nc2cc(Br)ccc2c(=O)n1Cc1cccc(O)c1	none (no result: PAX8 inh HTS, TRPM1 prom inh, Shn3 3UTR inh, EBV LMP1 NFkB, LGR2 inh)
CCc1ccc(-c2cn3nc(C)c(C)nc3n2)cc1	TRPM1 prom inh 77, EBV LMP1 NFkB 84 (no result: PAX8 inh HTS, EWS-Fli block, LGR2 inh)
COc1ccccc1Cc1c(C(C)(C)C)nc2c3ccccc3ccn12	PAX8 inh HTS 65 (no result: TRPM1 prom inh, EBV LMP1 NFkB)
Cc1cc(O)c2c(c1O)C(=O)[C@]13C(=C2O)C(=O)[C@@H]2[C@@H](O)[C@H]1[C@@H]1[C@H](O)[C@H]3C(=O)C3=C(O)c4c(O)cc(C)c(O)c4C(=O)[C@]312	TRPM1 prom inh inconclusive, Shn3 3UTR inh 92 (no result: PAX8 inh HTS, EWS-Fli block, LGR2 inh)
CCOC(=O)N/N=C\c1ccc([N+](=O)[O-])o1	none (no result: PAX8 inh HTS, EWS-Fli block, LGR2 inh)
COc1cc2nc(SCC(=O)NCc3ccco3)n(Cc3ccc(Cl)cc3)c(=O)c2cc1OC	TRPM1 prom inh 62 (no result: EWS-Fli block, LGR2 inh)
Cc1nnc(NC(=O)c2nc(S(=O)(=O)Cc3ccccc3)ncc2Cl)s1	Shn3 3UTR inh 92, EWS-Fli block 58
C[C@@H]1CN([C@@H](C)CO)C(=O)Cc2cc(NC(=O)Cc3cn(C)c4ccccc34)ccc2O[C@@H]1CN(C)CC1CC1	none (no result: PAX8 inh HTS, TRPM1 prom inh, Shn3 3UTR inh, EBV LMP1 NFkB)
Cc1nnc(NC(=O)CS(=O)(=O)Cc2ccccc2)s1	none
N/C(=N\OC(=O)/C=C/c1ccccc1Cl)c1ccccn1	LGR2 inh 73.0
COc1ccccc1OCC(=O)/C=C1/N(C)c2ccccc2C1(C)C	none
Cc1ccc2cccc(NS(=O)(=O)c3ccccc3)c2n1	PAX8 inh HTS 96.2 (no result: TRPM1 prom inh, Shn3 3UTR inh, EBV LMP1 NFkB)
Cc1ccc(S(=O)(=O)N(C)C[C@@H]2OCCCC[C@H](C)Oc3ccc(NS(=O)(=O)c4ccccc4)cc3C(=O)N([C@H](C)CO)C[C@H]2C)cc1	PAX8 inh HTS 72 (no result: TRPM1 prom inh, Shn3 3UTR inh, EBV LMP1 NFkB)
COc1cc(/C=C2\SC(=O)N(CCN)C2=O)ccc1OS(=O)(=O)c1cc(C)ccc1C	LGR2 inh 81.9
COc1ccccc1N(O)C1CC(=O)N(c2ccc(F)cc2)C1=O (stereo unspecified)	Shn3 3UTR inh 95.3 (no result: PAX8 inh HTS, EWS-Fli block, LGR2 inh)
O=C(COc1ccccc1)NNC(=S)NC(=O)c1ccccc1	none
C[C@H]1CN([C@@H](C)CO)C(=O)Cc2cc(NC(=O)CCN3CCOCC3)ccc2O[C@H]1CN(C)S(=O)(=O)c1ccc(F)cc1	none (no result: TRPM1 prom inh, Shn3 3UTR inh, EBV LMP1 NFkB)
O=C(O)c1ccc2c(c1Nc1ccccc1)C(=O)c1ccccc1C2=O	EBV LMP1 NFkB 42.5
Cc1noc(C)c1S(=O)(=O)Nc1ccc2c(c1)C(=O)N([C@@H](C)CO)C[C@H](C)[C@H](CN(C)S(=O)(=O)c1ccccc1)OCCCC[C@@H](C)O2	none (no result: TRPM1 prom inh, Shn3 3UTR inh, EBV LMP1 NFkB)
CCN(CC)S(=O)(=O)c1ccc(N/N=C/c2ccc(O)cc2O)nc1	PAX8 inh HTS 72, Shn3 3UTR inh inconclusive, EBV LMP1 NFkB 57 (no result: EWS-Fli block)
COc1ccc(/C=C2\SC(=O)N(CCC(=O)Nc3ccccc3)C2=O)cc1OC	none (no result: EWS-Fli block)
